Compound activity from PubChem.
In the library only some 13% were active in any assay of this set; here they are far more common.
Lassa entry inh: qHTS for Inhibitors of binding or entry into cells for Lassa Virus. Potency, µM (titrated, usually from 37.9 µM), for inactives: top-dose activity change, negative = inhibition, most hits filed as inhibitors. Lassa virus pseudotype entry inhibition, cell reporter. AID 540256, 2011. actives 1.2% (n = 300,000); calls by dose curve; tested in HEK293 cells; also: potency is read from the fitted curve at half-maximal effect; % is scaled to controls: 0 for no effect and ±100 for the full control effect; nearly all actives have a fitted effect of over 50% in size
Shiga inhibitor: A qHTS for Small Molecule Inhibitors of Shiga Toxin | inhibition, % at 38.7 µM | Vero cells, Shiga toxin protein synthesis inhibition reporter | actives 9.2% (n = 290,000); in the data active = inhibition mostly above about 28%, no sharp cut-off; inactive = mostly below about 43%; also: 0% is about no effect
Marburg entry inh: qHTS for inhibitors of binding or entry into cells for Marburg Virus; AID 540276, 2011; Marburg virus pseudotyped entry inhibition, cell reporter; Potency, µM (top dose mostly 37.8 µM), for the others: at the highest dose activity change, negative = inhibition, most hits filed as inhibitors; actives 1.8% (n = 300,000); calls by dose curve; tested in HEK293 cells; also: potency is read from the fitted curve at half-maximal effect; % is scaled to controls: 0 for no effect and ±100 for the full control effect
Cycloheximide cs: Cycloheximide Counterscreen for Small Molecule Inhibitors of Shiga Toxin. actives 12% (n = 300,000). cell reporter, cycloheximide protein synthesis inhibition counterscreen. AID 2314, 2010. max response, %; in the data active = max response mostly above about 13%, no sharp cut-off; inactive = mostly below about 14%; also: read at 38.3 µM for the half of the compounds with a filed dose; 0% is about no effect
HCV inhibitor: qHTS Assay for Inhibitors of Hepatitis C Virus (HCV); Huh7.5.1 HCVcc-Cre infection, luciferase reporter, 44 h; Potency, µM (doses to about 41.8 µM), for inactives: top-dose activity change, negative = inhibition, hits mostly inhibitors; actives 3.4% (n = 340,000); active = well fitted inhibition curve with a large enough effect; inconclusive = small, poorly fitted or top-dose-only effect, or another doubt; inactive = no such curve, though single readings can be large or run the other way; also: potency is read from the fitted curve at half-maximal effect; % is scaled to controls: 0 for no effect and ±100 for the full control effect
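Infectious HCVcc-Cre (~0.5 moi) was added to cells just after compound, with cells seeded 4 h earlier at 1,000 per well. Luciferase activity after 44 h culture reported infection; substrate was incubated 15 min at room temperature before reading.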
FMDV inh: High Throughput Screening for Foot and Mouth Disease Virus Antivirals; FMDV antiviral cell-based qHTS; Potency, µM (highest dose often 57.9 µM), for inactives: at the top dose activity change, negative = inhibition, actives largely listed as inhibitors; actives 1.2% (n = 410,000); AID 1159524, 2015; calls by dose curve; tested in HEK293T cells; also: read-out not given here; potency is read from the fitted curve at half-maximal effect; % is scaled to controls: 0 for no effect and ±100 for the full control effect; nearly all actives have a fitted effect of over 45% in size
* = called active by the depositor; ? = inconclusive; . = no result shown; [ ] = remark or other dose.

SMILES	Lassa entry inh	Shiga inhibitor	Marburg entry inh	Cycloheximide cs	HCV inhibitor	FMDV inh
CCC1Cc2cc(O)ccc2C2=C1c1ccc(O)cc1CC2CC (stereo not given)	.	-10	.	-8	.	?
O=C1c2cccc(OCc3ccc(F)cc3)c2CCN1Cc1ccc(F)cc1	?	-4	?	-2	6.3µM*	?
CC(C)(C(=O)c1ccccc1)/[N+]([O-])=C/c1ccc(F)cc1	-15%	.	-6%	.	-6%	-5%
Cc1cc(N(CCCl)CCCl)ccc1C=NNC(=O)c1cccnc1	?	.	?	.	?	-5%
Cc1cc(=O)oc2cc(O)cc(O)c12	.	.	.	.	-23%	-18%
CCCCCCc1c(C)c2c(cc(C)c3c(C)coc32)oc1=O	?	.	-2%[46.1 µM]	.	.	-14%
O=C(CCNC(=O)C1CCN(S(=O)(=O)c2ccccc2)CC1)NCc1ccccc1Cl	1%[46.1 µM]	-9	-3%[46.1 µM]	-1	0%	-3%
Clc1cccc(N/N=C(\Cc2nc3ccccc3[nH]2)c2ccccc2)c1	1%	54*	?	21*	?	?
O=C(c1cc(COc2ccc(F)cc2Cl)on1)N1CCCCCC1	.	89*	.	53*	?	42%
O=C(COc1ccc(F)cc1Cl)Nc1ccccc1C(=O)N1CCCCC1	16%	.	-19%	.	-3%	29%
O=C(N/N=C/c1ccc(Br)s1)c1cccnc1	12%	42*	3%	26*	?	9%
CC(C)CCNC(=O)NC(=O)CSc1nnc(-c2ccccc2Br)o1	2%	-16	4%	-3	?	.
COc1ccc(NC(=O)Nc2cccc(C)n2)c(OC)c1	24%[46.1 µM]	39*	26%[46.1 µM]	33*	8%	21%
CC(OC(=O)c1cccc(S(=O)(=O)N2CCOCC2)c1)C(=O)NC1CCCCC1C (stereo not given)	.	.	.	.	1%	-10%
Cc1cccc(NC(=O)NCC(F)(F)F)n1	2%	-9	?	-3	8%	-1%
CC(N)[C@@H](O)c1ccccc1 (stereo not given in full)	.	.	.	.	.	-7%
CCOc1ccccc1NC(=O)N1CCCC1C(=O)NCc1ccco1 (stereo not given)	25%[46.1 µM]	5	15%[46.1 µM]	4	-14%	14%
CN(C)c1ccc(C(=O)/C=C/c2cccnc2)cc1	.	82*	.	46*	-3%	-16%
O=C(N/N=C\c1ccncc1)c1ccc(Br)s1	0%[46.1 µM]	8	?	13*	?	31%
Cc1ccc(NCC(=O)N/N=C\C(Br)=C\c2ccccc2)cc1	?	-18	-10%	9	?	.
O=C(N/N=C/c1cc(O)ccc1Br)c1cccnc1	.	2	.	-3	?	20%
C[N+](C)(CCCCCC[N+](C)(C)CCCN1C(=O)c2ccccc2C1=O)CCCN1C(=O)c2ccccc2C1=O	.	.	.	.	.	-12%
CCN(CC)c1ccc(/C=N/NC(=O)C(O)(c2ccccc2)c2ccccc2)o1	-18%	-4	-26%	4	9%	.
CCc1cc(C(=O)N2CCc3c([nH]c4ccccc34)C2c2ccc(OC)cc2F)no1 (stereo not given)	?	-5	0.89µM*	-4	?	14%
O=C(N/N=C/c1ccccn1)c1cc(-c2ccc(Br)s2)[nH]n1	.	-7	?	-6	14%	-26%
SMILES	Lassa entry inh	Shiga inhibitor	Marburg entry inh	Cycloheximide cs	HCV inhibitor	FMDV inh
O=C(c1cc(COc2ccc(F)cc2Cl)on1)N1CCC(c2ccncc2)CC1	?	22	?	10	13µM*	-28%
Cc1ccn2cc(CSc3ccccc3)nc2c1	?	111*	?	47*	-19%	-4%
O=C(CSc1nc(C2CC2)nc2ccccc12)N1CCc2ccccc2C1	.	-6	1%	-2	.	.
CC(C)NC(=O)CSCc1ccccc1Cl	4%	27	?	7	7%	5%
O=C(/C=C/Nc1ccc(S(=O)(=O)Nc2cnc3ccccc3n2)cc1)c1ccccc1	-9%	61	-28%[46.1 µM]	28*	6%	96%
COc1ccc(Cl)cc1N(CC(=O)Nc1ccc2c(c1)OCCO2)S(C)(=O)=O	3%	57	-7%	15*	13%	-11%
O=C(N/N=C/C(Br)=C/c1ccccc1)C(O)c1ccccc1 (stereo not given)	?	74*	?	44*	?	23%
